Screening data as filed in PubChem BioAssay.
This is a sample that favours compounds with a hit; in the whole collection about 5.4% have one here.
FXN GAA850 act: frataxin GAA850 promoter activation; HEK293 lucGAA850 FXN promoter luciferase reporter, 24 h; percent of 10 µM SAHA response; activation, % at 6 µM; 360,000 tested, 0.56% active; AID 540364;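 active means activation above the average of all compounds screened plus 3 SD, cutoff fixed separately per campaign, cut at about 7.5% in these data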
HSF-1 act: increases HSF-1 driven luciferase reporter signal; NIH3T3-HGL HSF-1 luciferase reporter, MG132, 8 h; 100% = twice DMSO control signal; AID 504408; activation, % at 9 µM; 300,000 tested, 1.7% active;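 active means mean replicate activation of at least 50% with a set share of replicates each reaching 50%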
NR0B1 inh: NR0B1 (DAX1) inhibition; 340,000 tested, 0.99% active; inhibition, % at 6.75 µM; HEK293 Gal4-DAX1 luciferase reporter, luminescence; AID 504766;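 active means inhibition above the mean over all tested compounds plus 3 SD, cut at about 4.2% in these data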;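 further: inhibition shows as a rise in luminescence from relieved DAX1 repression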
AHR act: human AHR activation. activation, % at 5 µM. AHR-responsive luciferase reporter cells, luminescence. P35869. 320,000 tested, 2.5% active; in the data active means activation above about 47%
Target sequence (P35869 whole entry, looked up): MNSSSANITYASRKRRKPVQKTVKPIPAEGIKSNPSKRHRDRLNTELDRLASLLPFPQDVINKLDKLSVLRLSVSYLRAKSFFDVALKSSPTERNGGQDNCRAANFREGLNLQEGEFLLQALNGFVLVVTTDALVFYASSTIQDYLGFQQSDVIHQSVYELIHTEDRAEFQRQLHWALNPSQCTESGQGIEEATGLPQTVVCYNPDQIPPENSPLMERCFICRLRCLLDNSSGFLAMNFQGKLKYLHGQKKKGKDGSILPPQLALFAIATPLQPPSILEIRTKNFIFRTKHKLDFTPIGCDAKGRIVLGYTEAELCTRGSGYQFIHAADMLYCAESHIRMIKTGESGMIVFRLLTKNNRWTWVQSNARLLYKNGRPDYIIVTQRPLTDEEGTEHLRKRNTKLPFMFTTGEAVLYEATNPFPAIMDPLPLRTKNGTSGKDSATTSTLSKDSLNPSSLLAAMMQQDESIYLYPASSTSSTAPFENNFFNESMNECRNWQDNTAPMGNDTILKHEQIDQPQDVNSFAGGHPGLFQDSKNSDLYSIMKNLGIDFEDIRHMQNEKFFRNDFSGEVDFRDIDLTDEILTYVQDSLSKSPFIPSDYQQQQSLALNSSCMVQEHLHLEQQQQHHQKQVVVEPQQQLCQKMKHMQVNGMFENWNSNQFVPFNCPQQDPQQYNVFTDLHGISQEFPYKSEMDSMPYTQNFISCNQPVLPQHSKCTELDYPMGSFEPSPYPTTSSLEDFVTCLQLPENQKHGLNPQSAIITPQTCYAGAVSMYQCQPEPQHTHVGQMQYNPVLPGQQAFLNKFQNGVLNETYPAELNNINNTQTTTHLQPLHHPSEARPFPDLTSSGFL
HSF1 inh: HSF1 inhibition; AID 2098; activity change, negative = inhibition, % at 7.5 µM (by protocol); 300,000 tested, 0.77% active; NIH3T3-HGL HSE-luciferase, MG132-induced, luminescence 8 h; stronger effect = lower value;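 active means more than half of replicate wells show activity change below -50%, luminescence cut by over half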;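 further: luciferase reports HSF-1 transcriptional activity via heat shock element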
Each line names hits and unclear results; the compound was inactive in the other large screens.

COc1ccc(C(=O)c2c[nH]cc2-c2ccccc2)cc1	HSF1 inh -57
CC1(C)CNC(=O)c2sc(NC(=O)c3ccccc3)nc2C1	none
C#CCOC(=O)C[N+](C)(C)CC#Cc1ccccc1	NR0B1 inh 8.6
O=S(=O)(c1ccc(Cl)cc1)c1snnc1-c1ccccc1	HSF-1 act 66
O=C(CCN1C(=O)S/C(=C\C=C\c2ccccc2)C1=O)Nc1ccc(O)cc1	HSF-1 act 100
O=C(c1ccccc1)c1cnc(Nc2ccccc2Cl)s1	NR0B1 inh 6.8
CCOC(=O)c1cccc(NC(=O)C2CCCN(c3nnc(N4CCCC4=O)s3)C2)c1 (centres undefined)	none
CC/C(=N\n1nnnc1Nc1ccccc1)c1ccccc1	none
O=S(=O)(/N=C(/Nc1cccc2ccccc12)c1ccccc1)c1ccc(F)cc1	HSF-1 act 52
CC1(C(=O)Nc2ccc3nc[nH]c3c2)CCN1C(=O)C1(c2ccccc2)CCCC1 (centres undefined)	none (no result: HSF-1 act, NR0B1 inh, AHR act, HSF1 inh)
CCOc1cc(/C=C\c2[nH]c(=O)[nH]c(=O)c2[N+](=O)[O-])ccc1OC(C)CC (centres undefined)	HSF-1 act 64 (no result: FXN GAA850 act, NR0B1 inh)
CCCOc1cccc(-c2cc(C(=O)N/N=C/c3cccnc3)c3ccccc3n2)c1	none (no result: HSF-1 act, AHR act, HSF1 inh)
CC(C)N(Cc1nccn1C)C(=O)c1cc(COc2ccc(-n3cncn3)cc2)on1	none
O=C(Nc1ccc(-c2nc3ccccc3o2)cc1)c1cccnc1	HSF-1 act 55
Cc1cc(/C=N\NC(=O)COc2cccc3cccnc23)c(C)n1-c1ccccc1	none
Cc1cc(C)c2cc(C#N)c(SCC(=O)Nc3cc(C)on3)nc2c1	none
C=CCOC(=O)C1CC=CCC1C(=O)Oc1ccc(F)cc1F (centres undefined)	none
COc1ccc(C(=O)N2CCN(C)C(=O)[C@@H]2C)cc1OC1CCN(C(C)C)CC1	none
COc1ccc(CNC(=O)c2nc(S(=O)(=O)Cc3ccccc3)ncc2Cl)cc1	HSF-1 act 248
O=C(Nc1nnc(Cc2ccccc2)s1)c1ccccc1	AHR act 54
CCCc1cc(=O)[nH]c(N/N=C/C=C\c2ccccc2)n1	NR0B1 inh 4.9
O=C1N(CCCCN2C(=O)C3(OCCO3)c3ccccc32)c2ccccc2C12OCCO2	AHR act 60
C=CCNC(=O)CN1C(=O)CSc2ccc(S(=O)(=O)N3CCOCC3)cc21	none (no result: HSF-1 act, AHR act, HSF1 inh)
Cc1cc(C(C)(C)C)cc(S(=O)(=O)Nc2ccc(O)c(C(=O)O)c2)c1C	none
Cc1cccc(NC(=O)C2C3C=CC(O3)C2C(=O)O)c1C (centres undefined)	none
Cc1cc(C)c(NC(=O)CCCC(=O)O)c(Cl)c1	none
Cc1ccccc1/C=C1\C(=O)Nc2ccc(F)cc21	none
CC(=O)c1cccc(N(CC(=O)Nc2ccc(F)cc2F)S(C)(=O)=O)c1	HSF-1 act 55
CC(C)CCNC(=O)c1ccc2c(SCC(=O)O)c3c(nc2c1)CCCC3	HSF-1 act 62
CC(=O)Nc1cccc(NC(=O)c2cc3ccccc3o2)c1	none
CC(C)(C)c1ccc(OCCC(=O)NCCc2ccc(S(N)(=O)=O)cc2)cc1	none (no result: AHR act)
CCOC(=O)C1(Cc2ccc(OC)cc2)CCN(C(=O)CCc2cccnc2)CC1	none
COc1ccccc1/C=C/C1C(C(=O)OCC(C)C)=C(C)N=C2SCCC(=O)N21 (centres undefined)	none
CC(=O)N1c2ccccc2C2(O)N=C(C)SC12 (centres undefined)	AHR act 51
COC(=O)c1c(N=CN(C)C)c(C#N)c2n1CCCC2	NR0B1 inh 6.0
Cc1ccc(S(=O)(=O)Nc2ccc(Nc3nccn4c(-c5cccc(OC(F)(F)F)c5)cnc34)cc2)cc1	none (no result: HSF-1 act, NR0B1 inh, AHR act, HSF1 inh)
COc1ccccc1NC(=O)CSc1nnc(COc2ccc(Cl)cc2)n1Cc1ccco1	HSF-1 act 94
CCOc1ccc(S(=O)(=O)N2CCC(C(=O)Nc3cc(S(C)(=O)=O)ccc3Cl)CC2)cc1	none (no result: HSF-1 act, HSF1 inh)
COc1ccccc1N1CCN(c2nccc(C)n2)CC1	none
COc1ccc(NC(=S)N2CCN(Cc3cccc(F)c3)CC2)c(OC)c1	NR0B1 inh 5.0
Cc1ccc(-c2cc(C(=O)Nc3ccccn3)c3ccccc3n2)o1	none
COc1ccc(-c2cc(C(=O)NC3=NCCS3)c3ccccc3n2)cc1OC	AHR act 67
O=C(Nc1ccccc1)n1ccc(-c2ccc(-n3ccnc3)cc2)n1	AHR act 83 (no result: FXN GAA850 act, NR0B1 inh)
Clc1nnc(NN=C2CCCC2)c2ccccc12	AHR act 51.5
